Assay outcomes deposited in PubChem BioAssay by National Center for Advancing Translational Sciences (NCATS).
Marburg entry inh – Marburg virus entry inhibition. hit rate 1.8% among 300,000. Potency, µM (titrated, usually from 37.8 µM), inactives show at the highest dose activity change, negative = inhibition, usual class: inhibitors. Marburg virus pseudotyped entry inhibition, cell reporter. AID 540276; calls by dose curve; tested in HEK293 cells; note: potency is the fitted concentration of half-maximal effect
HCV inhibitor – blocks hepatitis C virus; Huh7.5.1 HCVcc-Cre infection, luciferase reporter, 44 h; Potency, µM (series often up to 41.8 µM), for inactives: at the top dose activity change, negative = inhibition, most hits filed as inhibitors; hit rate 3.4% among 340,000; active = well fitted inhibition curve with a large enough effect; inconclusive = small, poorly fitted or top-dose-only effect, or another doubt; inactive = no such curve, though single readings can be large or run the other way; note: potency is the fitted concentration of half-maximal effect
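Luciferase read-out (15 sec integration) after a 15 min room-temperature substrate step quantifies HCVcc-Cre infection. Cells, 1,000 per well, had compound added 4 h post-plating, then virus at ~0.5 moi, and were cultured 44 h.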
Vaccinia Venus – inhibitors of vaccinia virus (Venus reporter) | Vaccinia virus Venus reporter expression, fluorescence | Potency, µM (highest dose often 36.5 µM), without a hit: at the highest dose activity change, negative = inhibition, usual class: inhibitors | hit rate 0.46% among 330,000 | AID 720580; calls by dose curve; tested in A549 cells; note: potency is the fitted concentration of half-maximal effect; nearly all actives have a fitted effect of over 30% in size
Lassa entry inh – blocks Lassa virus binding to or entry into cells; Lassa virus pseudotype entry inhibition, cell reporter; Potency, µM (titrated, usually from 37.9 µM), for inactives: at the top dose activity change, negative = inhibition, hits mostly inhibitors; hit rate 1.2% among 300,000; calls by dose curve; tested in HEK293 cells; note: potency is the fitted concentration of half-maximal effect; nearly all actives have a fitted effect of over 50% in size
VACV mCherry inh – vaccinia inhibition (mCherry reporter) | hit rate 0.63% among 310,000 | Vaccinia virus mCherry reporter infection, fluorescence | Potency, µM (doses to about 36.5 µM), for inactives: top-dose activity change, negative = inhibition, actives largely listed as inhibitors; calls by dose curve; tested in A549 cells; note: potency is the fitted concentration of half-maximal effect; nearly all actives have a fitted effect of over 35% in size
HCMV antiviral – blocks human cytomegalovirus replication | HFF cells, HCMV-luciferase reporter, 72 h; hits give low values | activity change, negative = inhibition, % at 57.5 µM | hit rate 4.5% among 410,000 | AID 1259415; in the data active = activity change below about -60%; inconclusive = no clear call, values can overlap the other calls; inactive = above about -39%
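Steps: HFFs plated, 16 h 37C; compounds added; HCMV-luciferase added to MOI 1 PFU/cell; 72 h 37C; OneGlo reagent, 5 min room temperature; luminescence read, normalized to controls.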
An asterisk follows results filed as active; i = inactive; ? = inconclusive; · = no result shown; + = active, no number; [ ] = dose if it differs, or a comment. The list is not random: actives were taken first. Their share in the collection is about 7.8%. % is set by controls: 0 for no effect and ±100 for the full control effect.

SMILES	Marburg entry inh	HCV inhibitor	Vaccinia Venus	Lassa entry inh	VACV mCherry inh	HCMV antiviral
C/C(Cl)=C\Cn1c(N2CCCC2)nc2c1c(=O)[nH]c(=O)n2C	-23%	-7%	-11%	5%	·	-89*
CCc1cccc(NC(=O)C2CCN(S(=O)(=O)c3cccc(-c4noc(C)n4)c3)CC2)c1	·	·	-18%	?	-10%	-61*
Cc1ccc(CN2CCCn3nc(C(=O)NCCc4ccc(Cl)cc4)cc3C2=O)cc1	·	·	-16%	1%[46.1 µM]	-21%	-12
O=C(Nc1ccc(OCC(F)(F)C(F)F)c(C(F)(F)F)c1)c1ccccc1O	?	6.3µM*	10µM*	?	?	-97*
CCOc1ccc(-n2c(=O)c3c(C)c(C)sc3n(Cc3ccccc3C)c2=O)cc1	6%[46.1 µM]	·	4%	-1%[46.1 µM]	4%	6
CCCCC[C@H]1CCCCC[C@@H](O)C[C@@H](O)[C@@H](O)/C=C/C(=O)O1	·	·	-10%	·	-14%	-13
CCCCCCCc1nc2sc3c(c2c(=O)n1N)CC(C)(C)OC3	11%[46.1 µM]	3%	2%	1%	11%	0
Cc1cn2c(=O)cc(COC(=O)c3cccc(NC(=O)COc4ccccc4C)c3)nc2s1	·	·	-11%	10%[46.1 µM]	-13%	?
Nc1nc2ccccc2n1Cc1ccc(Cl)c(Cl)c1	10µM*	-21%	-30%	2%[46.1 µM]	?	18
COc1ccc(CNC(=O)COc2ccc(S(=O)(=O)N3CCCCC3)cc2Cl)cc1	?	?	-20%	13µM*	-12%	5
CCCc1c(C(=O)OCC)nnc2c(-c3ccccc3)c(C)nn12	-3%[46.1 µM]	·	1%	?	-3%	-4
COc1ccccc1Nc1c2c(nc3ccc(NC(=O)c4ccc(OC)c(OC)c4)cc13)CCCC2	2.2µM*	·	-26%	?	-16%	-99*
CN(Cc1cccs1)[C@H]1CC[C@@]23CCCN2C(=O)CCC[C@H]3[C@H]1Cc1ccccc1	·	·	·	·	·	-35
Cc1ccc(/C=N/n2c(C)nc3ccccc3c2=O)o1	·	30%	·	·	·	15
Oc1cccc(C(Nc2ccccn2)c2ccc3cccnc3c2O)c1Cl (stereo not drawn)	?	·	?	?	?	-82*
Cc1nc(Nc2ccc(Cl)cc2Cl)sc1C(=O)Nc1ccccc1	?	10µM*	4%	-15%	i	-14
COc1ccc(-c2cc(C)cc3c2OC(CNC(=O)c2cc(C(C)C)on2)C3)nn1 (stereo not drawn)	·	·	5%	·	-7%	·
Cc1ccc(Cn2ccnc2SCC(=O)Nc2ccccc2C(F)(F)F)cc1	·	·	-5%	11%[46.1 µM]	i	?
COC(=O)C1=C(C)N(Cc2ccccc2)C(=NCC2CC2)NC1c1cccc(C(F)(F)F)c1 (stereo not drawn)	11%[14.2 µM]	·	·	·	·	·
CCn1c(-c2ccccc2Cl)nn(CC(=O)NCCc2ccccc2)c1=S	-35%	-1%	-10%	5%	i	-26
O=C(Nc1nccs1)c1ccc(-c2ccc([N+](=O)[O-])cc2)o1	-2%[46.1 µM]	-18%	2%	-7%	-13%	?
O=C(Cc1csc(Nc2nc(=S)[nH]c3ccccc23)n1)NCc1ccccc1Cl	?	11µM*	·	?	·	-4
COc1cccc(OCCCN2CCN(S(=O)(=O)c3ccc(NC(C)=O)cc3)CC2)c1	6.5µM*	13µM*	·	8.2µM*	·	-81*
Cc1nc2c3ccccc3n(CCN3CCCCC3)c2s1	-6%	-27%	·	·	·	·
CCN(CC)S(=O)(=O)c1ccc(NC(=S)NC(=O)C2CCC2)cc1	?	-4%	-13%	-4%[46.1 µM]	-23%	-12
SMILES	Marburg entry inh	HCV inhibitor	Vaccinia Venus	Lassa entry inh	VACV mCherry inh	HCMV antiviral
CCOc1cc(/C=C(/C#N)c2nc3ccccc3[nH]2)ccc1Oc1ccc([N+](=O)[O-])cn1	?	?	-24%	?	i	-22
COc1cc2c(cc1OC)[C@@H]1O[C@](CCCCN3C(=O)c4ccccc4C3=O)(C2)OC2=C1C(=O)CC(C)(C)C2	-9%[14.2 µM]	·	·	·	·	·
Cc1c(C(=O)NCC2CC2)sc2ncnc(NCCN3CCCCC3)c12	·	·	-1%	·	i	·
CN(C)CCCN(C(=O)c1ccc(S(=O)(=O)N2CCCC2)cc1)c1nc2ccc(Br)cc2s1	10µM*	?	-27%	?	-13%	-23
O=C(c1ccc2c(c1)N(Cc1ccccc1)C(=O)c1ccccc1S2(=O)=O)N1CCCCCC1	-24%[46.1 µM]	·	-8%	?	-19%	-37
Cc1ccccc1N1C(=O)[C@@H]2[C@H](ON(c3ccccc3)[C@H]2c2ccncc2)C1=O	-6%	·	·	·	·	·
O=C(NCc1ccc2c(c1)CCN2C(=O)c1ccc(Cl)cc1)c1ccco1	·	·	-8%	?	-13%	15
COc1cc(C(=O)Nc2cc3c(cc2C)n(C)c(=O)c(=O)n3C)cc(OC)c1OC	25%[46.1 µM]	·	-2%	15%[46.1 µM]	-17%	-8
CN1CCN(S(=O)(=O)c2ccc(NC(=O)c3csc4ccccc34)cc2)CC1	0%	10µM*	·	14%	·	134
CCn1c(C(=O)NCc2ccccc2Br)cc2oc3ccccc3c21	?	·	23%	·	?	-71*
COc1ccc(NC(=O)c2c(NC(=O)c3ccncc3)sc3c2CCC(C(C)(C)C)C3)cc1 (stereo not drawn)	-21%[46.1 µM]	·	?	3%[46.1 µM]	10µM*	-38
CCN1CC(CNCc2cn(-c3ccc(OC)cc3)nc2-c2ccccc2Cl)CC1=O (stereo not drawn)	?	-24%	-19%	2%	-28%	19
CCOC(=O)C1CCN(c2cc(C)nc3c(-c4ccccc4OC)c(C)nn23)CC1	·	·	-10%	-5%[46.1 µM]	0%	-12
Nc1c2c(nc3sc4c(c13)CCCC4)-c1ccccc1CC2	7.1µM*	?	?	11µM*	?	?
O=C(C1CCN(c2nnc(N3CCCC3=O)s2)CC1)N1CCN(c2cccc(C(F)(F)F)c2)CC1	·	?	·	·	·	-79*
Cc1cc(Cl)ccc1OCCCC(N)=O	1%	?	·	3%	·	8
CC(C)(C)OC(=O)N1CCC(c2c(C(=O)N3CCC(c4ccccc4)C3)cnn2-c2cccc(Cl)c2)CC1 (stereo not drawn)	·	·	-8%	?	-23%	27
CCCn1c(=O)c2sccc2n2c(CCCC(=O)Nc3ccc(Oc4ccc(Cl)cc4)cc3)nnc12	-26%[46.1 µM]	·	-6%[7.34 µM]	?	-11%[7.34 µM]	?
Cc1ccc(NC(=O)CCC(=O)c2cccs2)cc1F	19%[46.1 µM]	5%	-18%	2%	4%	-64*
CC(=O)c1c(CSc2ccccc2)oc2ccc(O)c(CN(C)C)c12	?	?	-15%	?	-22%	-69*
O=C(CCCCCn1c(SCc2ccncc2)nc2ccccc2c1=O)NCc1ccco1	?	10µM*	·	-2%	·	-21
Cc1noc(-c2ccc(C(F)(F)F)cc2)c1NC(=O)Nc1ccc(Cl)cc1	·	?	·	·	·	-88*
O=C(c1ccccc1)c1ccc2nc(-c3ccc(NC(=O)c4ccccc4Br)cc3)[nH]c2c1	14%	25µM*	-25%	-29%	-23%	-25
O=C(Nc1cc(S(=O)(=O)N2CCCCC2)ccc1N1CCCCC1)C1CC1	·	-24%	·	·	·	-61*
CC12CC(NC(=O)N1c1cccc(C(=O)NCc3ccc4c(c3)OCO4)c1)c1cc(Cl)ccc1O2 (stereo not drawn)	?	25µM*	?	?	?	-4
